The structures appear in SMILES notation. The full ranking holds about 110,000 compounds; the median of “z-score” is about -0.1, and the highest 2% start at about 2. For the sample, the highest values were picked, then their nearest neighbours and some compounds at random. Calls of active or inactive are those of the source.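 The calls were made as follows: active = z-score in the third read window above 3 or below -3; inactive = the rest.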

Chain of Metabotropic glutamate receptor 8 (Rattus norvegicus) (P70579 whole entry, looked up): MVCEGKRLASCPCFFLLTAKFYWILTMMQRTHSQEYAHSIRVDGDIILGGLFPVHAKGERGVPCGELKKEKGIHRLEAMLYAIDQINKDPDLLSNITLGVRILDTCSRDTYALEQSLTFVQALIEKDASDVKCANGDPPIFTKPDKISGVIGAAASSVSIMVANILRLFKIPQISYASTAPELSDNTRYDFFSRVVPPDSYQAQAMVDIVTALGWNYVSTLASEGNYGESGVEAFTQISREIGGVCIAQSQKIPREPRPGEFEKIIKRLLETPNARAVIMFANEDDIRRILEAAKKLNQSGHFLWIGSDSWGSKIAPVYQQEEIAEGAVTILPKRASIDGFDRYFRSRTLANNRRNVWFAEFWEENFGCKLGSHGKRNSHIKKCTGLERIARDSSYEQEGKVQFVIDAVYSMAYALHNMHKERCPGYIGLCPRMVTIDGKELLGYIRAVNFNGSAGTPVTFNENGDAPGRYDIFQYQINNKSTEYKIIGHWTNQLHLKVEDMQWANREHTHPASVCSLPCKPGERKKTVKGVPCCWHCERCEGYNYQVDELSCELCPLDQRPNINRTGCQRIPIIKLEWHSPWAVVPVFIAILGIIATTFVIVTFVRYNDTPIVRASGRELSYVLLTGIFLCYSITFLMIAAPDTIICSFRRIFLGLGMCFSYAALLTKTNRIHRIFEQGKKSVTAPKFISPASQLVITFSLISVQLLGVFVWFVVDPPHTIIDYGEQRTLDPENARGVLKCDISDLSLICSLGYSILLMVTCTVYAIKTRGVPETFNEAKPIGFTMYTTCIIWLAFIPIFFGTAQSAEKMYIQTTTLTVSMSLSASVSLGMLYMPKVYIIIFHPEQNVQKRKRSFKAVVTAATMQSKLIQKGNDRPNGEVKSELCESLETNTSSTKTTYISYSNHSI

The test concerns the target Metabotropic glutamate receptor 8 (Rattus norvegicus) (UniProt P70579). Briefly: rat mGluR8 modulators via GIRK flux, primary screen, cell-based, thallium flux, HTS (AID 488969). The conditions noted are these: HEK293 rat mGluR8, GIRK (G protein-gated inwardly rectifying potassium channel) thallium flux, FluoZin2; at 10 µM; stronger effect = higher value; submaximal glutamate (EC20) added with thallium.
For the molecule `O=C(Nc1ccc(N2CCN(C(=O)c3ccco3)CC2)cc1)c1ccc2c(c1)OCO2`, the z-score amounted to 0.192. As for `O=C(c1cccs1)N(C(=O)c1cccs1)c1ccc(Br)cn1`, the figure is 2.26; as for `c1ccc(N2CCN(c3c4c(nc5ncnn35)CCC4)CC2)cc1`, -0.139; as for `CC(/C=N/NC(=O)c1nn(C)c(C)c1Br)=C\c1ccccc1`, -0.0235. `O=C(CSc1nc(C2CC2)nc2ccccc12)NCc1ccc2c(c1)OCO2`: the z-score is -0.21. As to `O=C(c1ccc(Cl)cc1)c1cnc2ccccn12`, the z-score is -0.0464. On to `NC(=O)c1ccc(Cc2ncc(C(F)(F)F)cc2Cl)s1`, for which the z-score is 4.24 (active).

`CC(C)NC(=S)NC(=O)/C=C/c1cccc2ccccc12`: the z-score was 0.214. In the case of `CCOC(=O)c1cccc(NC(=O)/C(=C\c2ccccc2)NC(=O)c2ccccc2Cl)c1`, the z-score came out at -0.208. `CCC(c1nnc(SCC(=O)Nc2ccc(Cl)cc2C(F)(F)F)n1C1CCCCC1)N(C)C` (stereo not given): the z-score is -0.456. As to `O=C(OCc1nc2ccc(Cl)cc2n1CCO)c1ccc(O)cc1`, the z-score was -0.133. Consider `COc1nc(-c2ccccc2)cc(C(F)(F)F)n1`, for which the z-score was 0.0363. As for `Cc1c(Cl)cccc1NC(=S)NC1CCN(Cc2ccccc2)CC1`, the figure is -0.67; as for `CCOc1ccc(N2C(=O)c3ccccc3C2O)cc1` (stereo not given), 8.14 (active); as for `Cc1ccc2c(c1)N(Cc1ccncc1)C(=O)C(C)O2` (stereo not given), 0.33.

Turning to `CCCn1c(SCC(N)=O)nc2c(c1=O)C1(CCCC1)Cc1ccccc1-2`, the z-score came out at -0.333. `O=C(CN(Cc1ccc(F)cc1)C(=O)c1ccco1)NCc1ccc(F)cc1`: the z-score amounted to -1.36.

For the molecule `COc1ccccc1NCC(=O)N/N=C(\C)c1ccc(Br)s1`, the z-score was -0.279. `CCOC(=O)Nc1ccc2c(c1)Nc1ccccc1S2`: the z-score was determined as -0.571. `COc1ccc(OC)c(NC(=O)C2CCCCC2)c1` yielded a z-score of -0.385. As for `O=C(NN=C1c2ccccc2-c2ccccc21)c1ccccn1`, the figure is 0.564; as for `c1ccc(Cn2c(Sc3nnnn3-c3ccccc3)nnc2-c2ccccc2)cc1`, 0.223; as for `O=C(/C=C/c1ccccc1)/C=C/c1ccccc1`, -0.389.

Regarding `CC1(C)CC(=O)c2sc(NC(=O)CN3CCOCC3)nc2C1`, the z-score is 0.431. Turning to `COc1ccc(C(=O)N(C(C)C)C(C)C)c(OC)c1`, the z-score was 0.14. Consider `O=C(c1ccccc1)c1ccc(OCC(O)CN2CCOCC2)cc1` (stereo not given), for which the z-score is -0.0655.

For the molecule `C=CCn1c(SCC(=O)c2cc(C)n(CCOC)c2C)nc2sc(C)c(C)c2c1=O`, the z-score came to -0.255. As for `CCOc1ccc(N(CC(=O)N2CC=C(c3ccccc3)CC2)S(=O)(=O)c2c(C)noc2C)cc1`, the figure is -0.285; as for `CC(=O)OCC(=O)Nc1ccc(N=Nc2ccccc2)cc1`, 0.277. On to `CC(C)(C)S(=O)(=O)c1nc2ccccc2s1`, for which the z-score was determined as 0.279. The molecule `Cc1sc2nc(CN3CCCC3)nc(N3CCC(C(N)=O)CC3)c2c1C` showed a z-score of -0.212. `COC(=O)C1=C(C)NC2=C(C(=O)CC(C)(C)C2)C1c1ccsc1` (stereo not given) came in with a z-score of 0.803. The molecule `CC(=O)N1c2c(cc(Br)cc2S(=O)(=O)NCC2COc3ccccc3O2)CC1C` (stereo not given) gave a z-score of 0.248.

For `COc1cc(-c2cc3nc(C)c(C)c(=O)n3[nH]2)cc(OC)c1OC`, the z-score is 2.19. In turn, `COc1cccc2sc(Nc3nc(-c4cc5ccccc5oc4=O)cs3)nc12` came in with a z-score of 0.111.

Molecule `CCCS(=O)(=O)N1CCCC(C(=O)NC2CCCCC2)C1` (stereo not given) gave a z-score of 0.0604.

In turn, `COc1ccc(C(=O)NCc2cn3ccsc3n2)cc1OC` came in with a z-score of -0.547. In the case of `COc1cc(OC)c(NC(=O)CCNC(=O)Cn2cnc3ccccc3c2=O)cc1Cl`, the z-score stood at 2.94. In the case of `CC(=O)NCCOc1ccc2oc3ccccc3c2c1`, the z-score is -0.506. Regarding `Cc1cc(S(=O)(=O)NCC(=O)O)ccc1F`, the z-score was 0.254. As for `CNC(=O)c1sc(-c2ccccc2)nc1C`, the figure is -0.396; as for `O=C(c1ccccc1)n1ccn(-c2ccccc2)c1=S`, -1.09. For `CCCCOc1ccc(CONS(=O)(=O)c2ccc(NC(C)=O)cc2)cc1Cl`, the z-score is -0.176. As for `Cc1cccc2sc(N(CCN(C)C)C(=O)/C=C/c3cccs3)nc12`, the figure is -0.145; as for `COC(=O)c1ccccc1NC(=O)c1cn(-c2ccc(C)c(C)c2)c(=O)c2ccccc12`, 0.0214. As to `O=C(Nc1cc(Cl)ccc1N1CCCCC1)c1cccs1`, the z-score amounted to -0.311. The molecule `Cc1nc(C)c(C(=O)Nc2cccc(Cl)c2)o1` gave a z-score of 0.108. With `CCOc1ccc(N2C(=O)CC(SC(=NC)Nc3ccc(F)cc3)C2=O)cc1` (stereo not given), the z-score was 3.7 (active).

Consider `CCNC(=S)N/N=C(\C)c1ccc(Cl)s1`, for which the z-score was 4.7 (active). For `O=c1c2ccc(Cl)cc2[nH]c(=S)n1Cc1cccnc1`, the z-score worked out at 2.08. As for `COc1ccc(NC(=O)C2CCN(C(=O)c3ccccc3)CC2)c(OC)c1`, the figure is -1.36.

The molecule `COc1ccc(NC(=O)CC(c2ccc(F)cc2)c2ccc(OC)cc2)cc1` (stereo not given) displayed a z-score of -0.576. With `O=C1CC(c2ccc3c(c2)OCO3)c2cc3c(cc2N1)OCCO3` (stereo not given), the z-score is 0.0815. Take `CC(=O)c1c(C)[nH]c(C(=O)COc2cc(C)cc(C)c2)c1C`: the z-score is 4 (active).

In turn, `COC(=O)c1cn(-c2ccc(Cl)cc2)c(=O)c2ccccc12` came in with a z-score of -0.29.

On to `O=C(CNC(=O)C12CC3CC(CC(C3)C1)C2)N1CCN(S(=O)(=O)c2cccs2)CC1`, for which the z-score is -0.178. As to `O=C(NC1CCCCC1)N(Cc1nc2ccccc2c(=O)[nH]1)C1CCCC1`, the z-score stood at 0.129. For `CCc1cc(C(=O)NCCN(C)C)cs1`, the z-score was 0.168. On to `COC(=O)c1cc(=O)n(CCc2ccc(OC)cc2)c(=Nc2ccc(F)c(Cl)c2)s1`, for which the z-score was 9.49 (active). As to `COc1ccc(/C=C/C(=O)Oc2ccc(/C=N\NC(=O)c3ccc(F)cc3)cc2)cc1`, the z-score was 0.18. The molecule `O=C(CSc1nc2cc(Cl)ccc2s1)NCc1ccc2c(c1)OCO2` showed a z-score of -0.0385. Molecule `CC(=O)/C(=N\Nc1ccc(Cl)cc1Cl)Sc1cccc2cccnc12` showed a z-score of 2.29.

Take `COc1ccc(C2C(C(=O)Nc3cccc(C)n3)c3ccccc3C(=O)N2C)cc1OC` (stereo not given): the z-score is -0.119.

For `CN(C)S(=O)(=O)c1cccc(NC(=O)Cc2ccc(Cl)cc2)c1`, the z-score was 4.58 (active). As for `Cc1c(NC(=O)CSc2ccc(Cl)cc2)cccc1-c1nc2ncccc2o1`, the figure is -0.212; as for `COc1cc2c(=O)n(Cc3ccccc3)c(=O)n(CC(=O)NCCc3ccccc3)c2cc1OC`, -0.669; as for `O=C(Nc1ccc2c(c1)OCO2)c1cc2nc(C3CC3)cc(C(F)(F)F)n2n1`, -0.167. `COc1ccccc1CNCc1ccc(OC)c(OC)c1OC` had a z-score of 2.07. Consider `CN1C(=O)COc2ccc(C(=O)c3oc4ccccc4c3-c3cnc4c(c3)COc3ccccc3-4)cc21`, for which the z-score was -0.142. As for `CCOc1ccc(/C=C/C(=O)Nc2ccc(N3CCOCC3)cc2)cc1`, the figure is -0.494. Regarding `CCOc1ccc(-c2nnc(NC(=O)c3ccc(OCC(C)C)c(OC)c3)o2)cc1`, the z-score was 10.4 (active). As for `CCN(CC)S(=O)(=O)c1ccc(N2CCOCC2)c(NC(=O)C(=O)c2c(-c3ccccc3)cc3ccccn23)c1`, the figure is -0.54; as for `COc1ccc(C(=O)NN(c2ccccc2)c2ccccc2)cc1`, -0.0602. In the case of `N=c1c2c(-c3ccccc3)c(-c3ccccc3)n(Cc3ccccc3)c2ncn1CCCO`, the z-score is 4.35 (active). For the molecule `Oc1ccc(N=Nc2c(O)ccc3ccccc23)cc1`, the z-score is -0.0552.

The values are drawn from PubChem BioAssay AID488969 (Vanderbilt High Throughput Screening Facility, 2010).
